These results are taken from PubChem BioAssay (Tox21).

Structures are written as SMILES. A number with no mark means an inactive call. Inconclusive results are not listed. Activity calls are given as the source filed them. Unless noted, calls come from the whole dose curve.

Assay [1] is described as follows: Nuclear factor erythroid 2-related factor 2/antioxidant responsive element (Nrf2/ARE) small molecule agonists: qHTS cell viability counter screen in human keratinocytes (AID 1919968; active = well fitted curve in the direction sought with a large enough effect in the repeat runs; an effect the other way counts as inactive or inconclusive; note: nearly all actives have a fitted effect of over 55% in size). In outline:
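KeratinoSens HaCaT cells, 1,500/well, preincubated 5 h, then exposed to compounds in DMSO for 23 h at 37 C/5% CO2. Viability read as CellTiter-Fluor fluorescence after 1 h, in the same wells as the ARE-luciferase read.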
Background: Quantitative high-throughput screening tests each substance at several concentrations.

Assay [2] in a line: Nuclear factor erythroid 2-related factor 2/antioxidant responsive element (Nrf2/ARE) small molecule agonists: luciferase reporter gene qHTS assay in human keratinocytes (AID 1919969). Note: nearly all actives have a fitted effect of over 35% in size.
Assay [3] has as its target Gonadotropin-releasing hormone receptor (Homo sapiens) (UniProt P30968). In words: Human gonadotropin-releasing hormone receptor (GnRHR) small molecule agonists, calcium flux assay in GnRHR-HEK293 cells (AID 1920063). Note: nearly all actives have a fitted effect of over 35% in size. Note: potency is the fitted concentration of half-maximal effect. In outline:
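HEK293 cells stably expressing human GnRHR were dye-loaded for 1 h at 37 C. Compound was added in agonist mode and fluorescence (Ex/Em 480/540) recorded kinetically for 3 min. Fifteen concentrations, triplicates.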

The target of assay [4] is KiSS-1 receptor (Homo sapiens) (UniProt Q969F8). The assay is described as follows: Human kisspeptin (KISS1R) small molecule agonists, calcium flux assay in KISS1R-HEK293 cells (AID 1920064; active = well fitted curve in the direction sought with a large enough effect in the repeat runs; an effect the other way counts as inactive or inconclusive). In outline: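 HEK293 cells stably expressing human KISS1R were loaded with calcium dye for 1 h at 37 C, then given compound; fluorescence (Ex/Em 480/540) was read kinetically for 3 min. Fifteen concentrations, triplicate.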
(A change in cytosolic calcium serves as a functional read-out for many receptors and channels.)

Assay [5] can be described thus: G protein-coupled receptor (GPCR) small molecule agonists, calcium flux assay: HEK293 wild type cell line counter screen (AID 1920065). In outline: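 Wild-type HEK293 cells plated 18 h, loaded with calcium dye 1 h at 37 C, then compounds added in agonist mode (ATP as positive control). Kinetic fluorescence Ex/Em 480/540 recorded 3 min at 1 sec intervals; 15 concentrations, triplicate.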

Assay [6] can be described thus: p53 small molecule agonists, cell-based qHTS assay with human liver microsomes (AID 1963577).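 Note: p53 response element beta-lactamase reporter cells with liver microsomes plus NADPH.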 In outline: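 With metabolic activation: human liver microsomes (0.5 mg/mL final) plus NADPH (0.5 mg/mL final) added alongside compounds to p53RE-bla cells; 16 h 37 C exposure; beta-lactamase read by LiveBLAzer fluorescence.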
Assay [7] is described as follows: p53 small molecule agonists, cell-based qHTS assay with rat liver microsomes (AID 1963578). A digest of the protocol: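 Metabolic activation by rat liver microsomes and NADPH, each 0.5 mg/mL final, added right after compounds to p53RE-bla reporter cells (4,000/well, plated 5 h earlier). 16 h at 37 C, then LiveBLAzer substrate for 2 h at room temperature in the dark; fluorescence read-out.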

A short description of assay [8]: p53 small molecule agonists, cell-based qHTS assay with human liver microsomes: qHTS cell viability counter screen (AID 1963579). Note: nearly all actives have a fitted effect of over 45% in size. In outline:
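Metabolic activation used human liver microsomes and NADPH, both 0.5 mg/mL final, over 16 hours at 37 C on p53RE-bla cells (4,000/well). Cytotoxicity measured by CellTiter-Glo luminescence, 30 min at room temperature.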

Assay [9] can be described thus: p53 small molecule agonists, cell-based qHTS assay with rat liver microsomes: qHTS cell viability counter screen (AID 1963580). Note: nearly all actives have a fitted effect of over 45% in size. In outline: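 Viability is assessed in parallel with the p53 reporter read: HCT-116 p53RE-bla cells receive compounds plus rat microsomes and NADPH (0.5 mg/mL final apiece), incubate 16 h at 37 C, and then CellTiter-Glo luminescence is recorded.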

Assay [10] can be described thus: p53 small molecule agonists, cell-based qHTS assay: qHTS cell viability counter screen (AID 1963581). Note: nearly all actives have a fitted effect of over 45% in size. In outline:
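p53RE-bla HCT-116 cells, compounds added 5 h after plating and incubated 16 h at 37 C. Cytotoxicity measured in the same wells as intracellular ATP by CellTiter-Glo luminescence after 30 min at room temperature.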

Assay [11] is described as follows: p53 small molecule agonists, cell-based qHTS assay (AID 1963582; active = well fitted activation curve with a large enough effect in the signal ratio in the repeat runs, not every such curve was filed as active; the % refers to the signal ratio). In outline: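 p53RE-bla reporter cells, compounds added in DMSO after 5 h plating, incubated 16 h at 37 C. Beta-lactamase read via 2 h room-temperature LiveBLAzer B/G FRET substrate, fluorescence intensity.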
Assay [12] deals with 5-hydroxytryptamine receptor 2A (Homo sapiens) (UniProt P28223). The assay is described as follows: 5-hydroxytryptamine receptor 2A (HTR2A) small molecule antagonists, cell-based qHTS assay (AID 1963586). Note: nearly all actives have a fitted effect of over 45% in size. A digest of the protocol:
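Antagonist-mode intracellular calcium assay: DOI (4 nM) added after 5 min compound pre-incubation at room temperature to dye-loaded HTR2A-CHO cells. Fluorescence followed for 3 min, sampled every second.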

The target is the same in assay [13]. The assay is described as follows: 5-hydroxytryptamine receptor 2A (HTR2A) small molecule agonists, cell-based qHTS assay (AID 1963587). Note: nearly all actives have a fitted effect of over 30% in size. In outline:
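CHO cells stably expressing human HTR2A, plated 18 h, loaded with calcium dye 1 h at 37 C. Agonist mode: compounds added and intracellular calcium fluorescence recorded kinetically for 2 min at 1 sec intervals.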

The target in assay [14] is Muscarinic acetylcholine receptor M1 (Homo sapiens) (UniProt P11229). In words: Cholinergic receptor muscarinic 1 (CHRM1) small molecule antagonists, cell-based qHTS assay (AID 1963588). Note: nearly all actives have a fitted effect of over 40% in size. In outline:
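CHRM1-CHO calcium-flux assay, antagonist mode. Cells were seeded 18 h, dye-loaded 1 h at 37 C and given compound for 5 min at RT, then acetylcholine was added at 50nM. FDSS fluorescence was read 3 min; 15 concentrations, three runs.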

Assay [15] shares this target. In words: Cholinergic receptor muscarinic 1 (CHRM1) small molecule agonists, cell-based qHTS assay (AID 1963589). Note: nearly all actives have a fitted effect of over 35% in size. In outline: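 CHO cells stably expressing human CHRM1 were loaded with calcium dye for 1 h at 37 C, then compound was added in agonist mode. Intracellular calcium fluorescence was followed kinetically at 1 s intervals. Fifteen concentrations were tested in three independent runs.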

Assay [16] in a line: cAMP Responsive Elements (CRE) small molecule agonists, cell-based qHTS assay (AID 1963590). A digest of the protocol: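 CRE-bla HEK 293T cells, 2,000/well in DMEM with 10% dialyzed FBS and 25 mM HEPES, pre-incubated 18 h at 37 C, then exposed to compound 3 h at 37 C. Beta-lactamase reporter read with LiveBLAzer B/G FRET substrate after 2 h at room temperature.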
Assay [17] can be described thus: cAMP Responsive Elements (CRE) small molecule antagonists, cell-based qHTS assay (AID 1963591; active = well fitted inhibition curve with a large enough effect in the signal ratio in the repeat runs, not every such curve was filed as active; the % refers to the signal ratio). In outline:
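CRE-bla HEK293T cells plated 18 h, then given compound plus NKH477 at 0.25 uM final for 3 h at 37C. Beta-lactamase reporter read with LiveBLAzer B/G FRET substrate after 2 h at room temperature.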

For assay [18], the target named is Beta-2 adrenergic receptor (Homo sapiens) (UniProt P07550). The assay is described as follows: Adrenergic beta2 receptor (ADRB2) small molecule antagonists, cell-based qHTS assay (AID 1963592). Note: series mostly up to about 92 µM; nearly all actives have a fitted effect of over 50% in size. In outline:
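Cells (CHO, stable ADRB2 overexpression) incubated 18-20hr at 37C; compounds added from DMSO; agonist mix (1nM isoproterenol, 100uM IBMX, 25uM Ro-20-1724) added; 0.5hr RT; d2-cAMP and anti-cAMP-cryptate added; 1hr RT; 665/615 nm read.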

For assay [19], the target named is D(2) dopamine receptor (Homo sapiens) (UniProt P14416). The assay is described as follows: Dopamine D2 receptor (DRD2) small molecule agonists, cell-based qHTS assay (AID 1963594). Note: nearly all actives have a fitted effect of over 35% in size. A digest of the protocol: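 HEK293 cells stably expressing human DRD2, pre-treated with PDE inhibitor Ro20-1724 (0.1 mM final) and compound 10 min at room temperature, then stimulated with NKH477 (200nM […]) for 30 min. cAMP read by HTRF (665/620 nm).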

For assay [20] the target is unchanged. The assay is described as follows: Dopamine D2 receptor (DRD2) small molecule antagonists, cell-based qHTS assay (AID 1963595; active = well fitted inhibition curve with a large enough effect in the signal ratio in the repeat runs, with a control signal flat; the % refers to the signal ratio). In outline: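 HEK293 cells stably expressing DRD2 were preincubated with 0.1 mM Ro20-1724, then with compound for 10 min at room temperature. Cells were stimulated with 200 nM NKH477 plus 12 nM quinpirole for 30 min, and cAMP was read by HTRF.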
% is set by controls: 0 for no effect and ±100 for the full control effect.

Chain of Gonadotropin-releasing hormone receptor (Homo sapiens) (P30968 whole entry, looked up): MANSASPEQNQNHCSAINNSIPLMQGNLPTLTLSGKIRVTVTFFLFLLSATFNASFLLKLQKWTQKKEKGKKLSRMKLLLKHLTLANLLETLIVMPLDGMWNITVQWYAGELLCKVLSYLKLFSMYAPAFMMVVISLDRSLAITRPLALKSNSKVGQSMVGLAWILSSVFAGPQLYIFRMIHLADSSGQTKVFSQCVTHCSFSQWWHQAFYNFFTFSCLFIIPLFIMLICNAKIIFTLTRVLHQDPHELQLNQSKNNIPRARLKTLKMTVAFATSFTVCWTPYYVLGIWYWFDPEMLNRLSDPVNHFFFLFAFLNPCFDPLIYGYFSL
Chain of Beta-2 adrenergic receptor (Homo sapiens) (P07550 whole entry, looked up): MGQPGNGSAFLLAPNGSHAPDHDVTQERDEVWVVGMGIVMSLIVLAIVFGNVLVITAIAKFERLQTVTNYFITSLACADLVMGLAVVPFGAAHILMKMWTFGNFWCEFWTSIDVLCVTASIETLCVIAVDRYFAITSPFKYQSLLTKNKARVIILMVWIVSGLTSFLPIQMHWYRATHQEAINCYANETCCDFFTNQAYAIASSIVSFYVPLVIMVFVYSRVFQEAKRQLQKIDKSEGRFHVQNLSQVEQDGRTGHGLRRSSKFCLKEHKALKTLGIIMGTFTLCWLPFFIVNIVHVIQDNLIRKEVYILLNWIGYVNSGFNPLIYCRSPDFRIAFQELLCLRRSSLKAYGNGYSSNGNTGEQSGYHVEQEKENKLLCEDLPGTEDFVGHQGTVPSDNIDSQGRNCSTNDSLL
Chain of D(2) dopamine receptor (Homo sapiens) (P14416 whole entry, looked up): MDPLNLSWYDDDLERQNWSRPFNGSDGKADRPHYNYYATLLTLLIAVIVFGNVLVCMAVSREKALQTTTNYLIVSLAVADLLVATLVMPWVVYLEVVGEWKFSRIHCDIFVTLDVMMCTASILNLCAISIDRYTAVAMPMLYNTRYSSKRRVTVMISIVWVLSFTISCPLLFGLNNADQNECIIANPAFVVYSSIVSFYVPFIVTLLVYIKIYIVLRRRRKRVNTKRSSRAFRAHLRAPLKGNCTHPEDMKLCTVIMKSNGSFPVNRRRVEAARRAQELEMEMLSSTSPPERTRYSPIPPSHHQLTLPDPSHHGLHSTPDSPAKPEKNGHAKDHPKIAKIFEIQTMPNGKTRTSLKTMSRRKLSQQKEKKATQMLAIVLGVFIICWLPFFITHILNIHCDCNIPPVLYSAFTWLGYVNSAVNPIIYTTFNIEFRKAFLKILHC
Chain of Muscarinic acetylcholine receptor M1 (Homo sapiens) (P11229 whole entry, looked up): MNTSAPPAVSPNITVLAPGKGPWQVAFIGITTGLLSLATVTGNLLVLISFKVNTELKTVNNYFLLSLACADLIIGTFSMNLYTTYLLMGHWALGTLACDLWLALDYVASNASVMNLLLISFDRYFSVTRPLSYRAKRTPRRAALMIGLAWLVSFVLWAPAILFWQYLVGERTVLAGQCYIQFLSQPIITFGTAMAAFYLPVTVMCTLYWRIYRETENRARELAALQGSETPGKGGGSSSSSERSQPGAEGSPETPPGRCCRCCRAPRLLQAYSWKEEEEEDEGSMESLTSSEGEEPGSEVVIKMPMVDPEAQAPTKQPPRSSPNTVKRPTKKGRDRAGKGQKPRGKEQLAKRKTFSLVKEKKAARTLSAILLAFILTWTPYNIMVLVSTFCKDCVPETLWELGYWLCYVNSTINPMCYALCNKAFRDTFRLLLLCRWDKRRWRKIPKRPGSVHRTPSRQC
Chain of KiSS-1 receptor (Homo sapiens) (Q969F8 whole entry, looked up): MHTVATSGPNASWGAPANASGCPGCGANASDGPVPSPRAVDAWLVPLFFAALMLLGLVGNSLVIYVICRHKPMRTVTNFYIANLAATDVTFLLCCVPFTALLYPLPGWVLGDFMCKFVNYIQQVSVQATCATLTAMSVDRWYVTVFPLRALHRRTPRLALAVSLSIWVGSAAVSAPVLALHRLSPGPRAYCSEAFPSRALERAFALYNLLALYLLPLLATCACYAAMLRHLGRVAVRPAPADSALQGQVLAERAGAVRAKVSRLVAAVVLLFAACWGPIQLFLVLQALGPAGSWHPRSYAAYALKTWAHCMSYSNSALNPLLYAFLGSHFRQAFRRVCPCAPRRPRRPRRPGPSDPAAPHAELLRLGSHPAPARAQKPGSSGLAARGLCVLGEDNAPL
Chain of 5-hydroxytryptamine receptor 2A (Homo sapiens) (P28223 whole entry, looked up): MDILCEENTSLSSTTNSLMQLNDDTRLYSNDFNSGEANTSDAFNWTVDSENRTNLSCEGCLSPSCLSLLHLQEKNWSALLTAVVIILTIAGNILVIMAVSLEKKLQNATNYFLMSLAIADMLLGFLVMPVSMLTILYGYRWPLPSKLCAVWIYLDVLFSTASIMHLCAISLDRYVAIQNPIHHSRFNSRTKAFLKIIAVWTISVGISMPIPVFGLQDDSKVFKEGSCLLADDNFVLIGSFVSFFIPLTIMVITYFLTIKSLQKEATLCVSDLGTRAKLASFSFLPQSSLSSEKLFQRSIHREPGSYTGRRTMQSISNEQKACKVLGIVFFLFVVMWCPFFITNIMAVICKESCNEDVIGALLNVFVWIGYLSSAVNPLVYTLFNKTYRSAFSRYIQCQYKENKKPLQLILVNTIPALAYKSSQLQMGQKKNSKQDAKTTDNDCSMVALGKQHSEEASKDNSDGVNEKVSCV

Take `CCOC(=O)c1ccccc1`: the Potency entry in [1], in assay [2], in assay [3], in [6], in [7] and in assay [8] was “inactive” throughout. Further, the Potency result in assay [9], in assay [10], in [11], in assay [12], in assay [13] and in [14] was “inactive” throughout. Besides, the Potency result in assay [15], in [16], in [17], in assay [18], in [19] and in [20] was “inactive” throughout. Besides, the outcome in assay [4] and in assay [5] was inactive.

For the compound `CCN(CC)c1ccc(C=O)cc1`, the Potency entry in [1], in assay [2], in assay [3], in [6], in [7] and in assay [8] was “inactive” each time. The Potency result in assay [9], in assay [10], in [11], in assay [12], in assay [13] and in assay [14] was “inactive” in each case. For the same compound, the Potency result in assay [15], in [16], in assay [17], in assay [18], in assay [19] and in assay [20] was “inactive” in each case. The outcome in assay [4] and in assay [5] was inactive.

On to `CCCCC`, for which the Potency result in assay [1], in assay [2], in assay [6], in assay [7], in assay [8] and in assay [9] was “inactive” each time. The Potency result in assay [10], in assay [11], in [12], in assay [13], in [14] and in [15] was “inactive” throughout. Further, the Potency result in assay [16], in [18], in [19] and in [20] was “inactive” each time. The Potency in [3] was 38.3 µM (active). Moreover, the outcome in assay [4] and in assay [5] was inactive.

Take `CC(=O)CC(=O)Nc1ccc(C)cc1C`: the Potency entry in assay [1], in assay [2], in assay [3], in assay [6], in assay [7] and in [8] was “inactive” throughout. For the same compound, the Potency result in assay [9], in assay [10], in [11], in assay [12], in assay [13] and in [14] was “inactive” in each case. For the same compound, the Potency result in assay [15], in assay [16] and in assay [20] was “inactive” throughout. In addition, the result in assay [4] and in [5] was inactive.

`CC(C)(Oc1ccc(Cl)cc1)C(=O)OCCCOC(=O)C(C)(C)Oc1ccc(Cl)cc1`: the Potency entry in assay [1], in assay [2], in [3], in assay [6], in assay [7] and in [8] was “inactive” throughout. The Potency entry in [9], in [10], in assay [11], in assay [12], in assay [13] and in assay [14] was “inactive” in each case. Also, the Potency result in assay [15], in [16], in [18] and in assay [19] was “inactive” throughout. The outcome in assay [4] and in assay [5] was inactive.

With `NC[C@H]1O[C@H](O[C@H]2[C@H](O[C@@H]3O[C@H](CO)[C@@H](O)[C@H]3O)C(O)[C@H](N)C[C@@H]2N)[C@H](N)[C@@H](O)[C@@H]1O` (some centres not stated), the activity change, negative = cytotoxicity in [1] is -6.49% [at 8.39 µM]; in assay [8], 26.1% [at 5.99 µM]; in assay [9], 1.61% [at 5.99 µM]; in assay [10] it was 0.386% [at 5.99 µM]. The activity, positive = activation in [2] was -8.73% [at 8.39 µM]. Further, the activity change in assay [3] was -0.504% [at 5.22 µM, stronger effect = higher value]. The activation in assay [4] is -0.532% [at 6.97 µM]; in [5], -0.0987% [at 5.23 µM]; in assay [6], 0.817% [at 5.99 µM]; in assay [7] it was -0.761% [at 5.99 µM]; in assay [11], -3.27% [at 5.99 µM]; in assay [13] it was -4.1% [at 7.02 µM]. In addition, the activation was 0.272% [at 6.97 µM] in [15] and 4.47% [at 8.39 µM] in assay [16]. In addition, the activity, negative = inhibition in assay [12] was 2.42% [at 5.62 µM]; in assay [14], 1.47% [at 5.58 µM]. Besides, the activity change, negative = inhibition in assay [18] is 7.44% [at 8.39 µM]; in assay [20], -1.87% [at 8.38 µM].
